Consider 6 compounds from PubChem BioAssay (NCI).

A short description of experiment [1]: NCI Yeast Anticancer Drug Screen. Data for the rad50 strain (AID 155).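 Further: 0% = growth of vehicle-only cultures of the same strain.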 To be noted: S. cerevisiae rad50 strain growth inhibition, active compounds read high. A digest of the protocol: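 Inhibition values express reduced yeast growth in compound-treated cultures relative to vehicle-treated controls.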
Experiment [2] is described as follows: NCI Yeast Anticancer Drug Screen. Data for the mec2-1 strain (AID 157). To be noted: S. cerevisiae mec2-1 strain, active compounds read high. An outline of the steps:
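Test agents were screened against the mec2-1 yeast strain, with defined DNA repair or cell cycle alteration. Growth was scored as inhibition against vehicle-only controls.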

Experiment [3] in a line: NCI Yeast Anticancer Drug Screen. Data for the sgs1 mgt1 strain (AID 161).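 Further: 0% = growth of cultures given vehicle only.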 To be noted: S. cerevisiae sgs1 mgt1 strain, active compounds read high. An outline of the steps: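 Read-out: growth inhibition vs vehicle controls. Cells: mutant yeast strain deficient in DNA damage repair.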
A short description of experiment [4]: NCI Yeast Anticancer Drug Screen. Data for the cln2 rad14 strain (AID 165).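 Further: 0% = growth equal to vehicle treated cultures.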 The note with it: S. cerevisiae cln2 rad14 strain, active compounds read high. An outline of the steps: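 Growth of compound-exposed yeast (cln2 rad14 genotype) measured and expressed as inhibition relative to vehicle.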
Experiment [5] in a line: NCI Yeast Anticancer Drug Screen. Data for the bub3 strain (AID 167). To be noted: S. cerevisiae bub3 mutant strain, active compounds read high. An outline of the steps:
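Steps: expose the mutant yeast strain to compound; grow alongside vehicle-treated cultures; measure growth; express inhibition against the vehicle cultures.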

A short description of experiment [6]: NCI Yeast Anticancer Drug Screen. Data for the mlh1 rad18 strain (AID 175). To be noted: S. cerevisiae mlh1 rad18 strain growth inhibition, active compounds read high. A digest of the protocol:
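In this whole-cell yeast screen, a strain with altered DNA damage repair is challenged with compound, and its growth is measured against matched vehicle-treated controls.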

Where [7] appears, read: at 5.0 µM (retest, dose inferred, filed as 0.5).
[8] abbreviates: at 50.0 µM (retest, dose inferred, filed as 5.0).

This is part of a sample that, as a whole, favours compounds with a hit. Of some 79,000 tested, about 15% had one in any assay. Unmarked numbers belong to inactive results. Activity calls are given as the source filed them. No stated cut-off is given here; in the data, active means growth inhibition above about 70%; inactive means the rest.

In the case of `O=C(/C=C/c1ccc2c(c1)OCO2)c1ccc(O)cc1`, the growth inhibition in experiment [1] (setting [7]) is -27%; in experiment [1] (setting [8]) it was -21%; in experiment [1] (at 50.0 µM), 61%; in experiment [2] (setting [7]), -13%; in experiment [2] (setting [8]), 21%; in experiment [2] (at 50.0 µM), 44%. Also, the growth inhibition was -27% in experiment [3] (setting [7]); -31% in experiment [3] (setting [8]); 40.8% in experiment [3] (at 50.0 µM); -7% in experiment [4] (setting [7]); -11% in experiment [4] (setting [8]); 65.2% in experiment [4] (at 50.0 µM). In addition, the growth inhibition in experiment [5] (setting [7]) is -32%; in experiment [5] (setting [8]), 5%; in experiment [5] (at 50.0 µM), 61.5%; in experiment [6] (setting [7]), -33%; in experiment [6] (setting [8]), -17%; in experiment [6] (at 50.0 µM) it was 14.6%.

With `O=C(Nc1ccc(Br)cc1)c1c(-c2ccccc2)c2ccc(O)cc2oc1=O`, the growth inhibition is 0% in experiment [1] (setting [7]); 96% (active) in experiment [1] (setting [8]); 96.3% (active) in experiment [1] (at 50.0 µM); -9% in experiment [2] (setting [7]); 97% (active) in experiment [2] (setting [8]); 95.5% (active) in experiment [2] (at 50.0 µM). Moreover, the growth inhibition in experiment [3] (setting [7]) is -5%; in experiment [3] (setting [8]), 93% (active); in experiment [3] (at 50.0 µM), 98.6% (active); in experiment [4] (setting [7]) it was -7%; in experiment [4] (setting [8]), 95% (active); in experiment [4] (at 50.0 µM), 94% (active). The growth inhibition in experiment [5] (setting [7]) is -10%; in experiment [5] (setting [8]) it was 96% (active); in experiment [5] (at 50.0 µM), 97.2% (active); in experiment [6] (setting [7]), -3%; in experiment [6] (setting [8]) it was 96% (active); in experiment [6] (at 50.0 µM), 98.4% (active).

On to `CCOCCNCc1ccc(Cl)c(Cl)c1`, for which the growth inhibition in experiment [1] (setting [7]) was -145%; in experiment [1] (setting [8]) it was -89%; in experiment [1] (at 50.0 µM), 4.05%; in experiment [2] (setting [7]), -47%; in experiment [2] (setting [8]), -51%; in experiment [2] (at 50.0 µM), 0.1%. The growth inhibition in experiment [3] (setting [7]) was -60%; in experiment [3] (setting [8]), -90%; in experiment [3] (at 50.0 µM), 2.7%; in experiment [4] (setting [7]), -51%; in experiment [4] (setting [8]), -53%; in experiment [4] (at 50.0 µM), 21.1%. Further, the growth inhibition was -67% in experiment [5] (setting [7]); -50% in experiment [5] (setting [8]); -5.85% in experiment [5] (at 50.0 µM); -144% in experiment [6] (setting [7]); -85% in experiment [6] (setting [8]); -7.9% in experiment [6] (at 50.0 µM).

For `[Cu+2].c1ccc2n[nH]nc2c1`, the growth inhibition in experiment [1] (setting [7]) was 99% (active); in experiment [1] (setting [8]), 99% (active); in experiment [1] (at 50.0 µM), 98.8% (active); in experiment [2] (setting [7]), 99% (active); in experiment [2] (setting [8]) it was 99% (active); in experiment [2] (at 50.0 µM) it was 99.3% (active). The growth inhibition in experiment [3] (setting [7]) was 98% (active); in experiment [3] (setting [8]), 99% (active); in experiment [3] (at 50.0 µM), 98.5% (active); in experiment [4] (setting [7]), 70% (active); in experiment [4] (setting [8]), 99% (active); in experiment [4] (at 50.0 µM) it was 98.3% (active). For the same compound, the growth inhibition in experiment [5] (setting [7]) is 96% (active); in experiment [5] (setting [8]) it was 99% (active); in experiment [5] (at 50.0 µM), 98.6% (active); in experiment [6] (setting [7]) it was 99% (active); in experiment [6] (setting [8]) it was 99% (active); in experiment [6] (at 50.0 µM), 98.7% (active).

For `Cc1ccccc1SCc1nc2ccccc2c(C)[n+]1[O-]`, the growth inhibition in experiment [1] (setting [7]) was -3%; in experiment [1] (setting [8]), 73% (active); in experiment [1] (at 50.0 µM), 35.5%; in experiment [2] (setting [7]), 4%; in experiment [2] (setting [8]), 63%; in experiment [2] (at 50.0 µM), 45.2%. Moreover, the growth inhibition was 9% in experiment [3] (setting [7]); 68% in experiment [3] (setting [8]); 58.7% in experiment [3] (at 50.0 µM); -1% in experiment [4] (setting [7]); 44% in experiment [4] (setting [8]); 35% in experiment [4] (at 50.0 µM). Besides, the growth inhibition in experiment [5] (setting [7]) was -1%; in experiment [5] (setting [8]) it was 69%; in experiment [5] (at 50.0 µM), 59%; in experiment [6] (setting [7]) it was 42%; in experiment [6] (setting [8]) it was 89% (active); in experiment [6] (at 50.0 µM), 59.9%.

Consider `Cc1nc(-c2cccc(Cl)c2)oc1-c1ccccc1`, for which the growth inhibition was 2% in experiment [1] (setting [7]); 78% (active) in experiment [1] (setting [8]); 28.4% in experiment [1] (at 50.0 µM); 8% in experiment [2] (setting [7]); 78% (active) in experiment [2] (setting [8]); 27.8% in experiment [2] (at 50.0 µM). Besides, the growth inhibition in experiment [3] (setting [7]) was 17%; in experiment [3] (setting [8]), 85% (active); in experiment [3] (at 50.0 µM) it was 40.2%; in experiment [4] (setting [7]) it was 1%; in experiment [4] (setting [8]) it was 80% (active); in experiment [4] (at 50.0 µM) it was 53.4%. For the same compound, the growth inhibition in experiment [5] (setting [7]) is -3%; in experiment [5] (setting [8]) it was 76% (active); in experiment [5] (at 50.0 µM), 47.8%; in experiment [6] (setting [7]) it was 4%; in experiment [6] (setting [8]), 76% (active); in experiment [6] (at 50.0 µM) it was 58.5%.
